Source: PubChem BioAssay (National Center for Advancing Translational Sciences (NCATS))
This is a sample that favours compounds with a hit; in the whole collection about 7.1% have one here.
Lassa entry: blocks Lassa virus binding or cell entry; Lassa virus pseudotyped entry inhibition, cell-based qHTS; Potency, µM (highest dose often 49.2 µM), actives largely listed as inhibitors; 18,000 tested, 4.1% active; AID 720533
MARV entry inh: blocks Marburg virus binding or cell entry; Marburg virus pseudotype entry/binding inhibition, cell-based; Potency, µM (doses to about 49.2 µM), hits mostly inhibitors; 18,000 tested, 6.5% active; AID 720532
Hits are given with their value; n = inactive; u = inconclusive; x = no result shown; ! = not active in a repeat; [ ] = dose if it differs, or a comment. Calls follow the shape of the full dose curve; tested in HEK293 cells.

SMILES	Lassa entry	MARV entry inh
CCCCC/C=C\C/C=C\C/C=C\C/C=C\CCCC(=O)NCc1ccc(O)c(OC)c1	7.9µM	u
COC(=O)c1cc(CNC(=O)c2ccccc2OC)cc(NC(=O)c2ccccc2F)c1	u	n
CN1C[C@H](CNC(=O)OCc2ccccc2)C[C@H]2c3cccc4c3c(cn4C)C[C@@H]21	u	10µM
COc1cccc([C@H]2Oc3ccc(OC)cc3C(=NO[C@H](C)c3cn([C@H](CO)Cc4ccccc4)nn3)[C@H]2O)c1	n[8.59 µM]	n[8.59 µM]
COc1cc2c(Nc3ccc(Br)cc3F)ncnc2cc1OCC1CCN(C)CC1	22.4µM	7.08µM
C[C@H]1CC[C@H]2C(=O)N(Cc3ccc(Cl)cc3)C[C@H](O)CN2[C@H]1c1ccc(Br)cc1	n[8.59 µM]	n[8.59 µM]
Fc1ccc(-c2cc(-c3cn[nH]c3-c3ccccn3)ccn2)cc1	n	n
CCCCCC(=O)N1C[C@@H](O)[C@H](n2cc(-c3ccc(F)cc3)nn2)C[C@H]1c1ccc(C)cc1	n	n
CC(C)C1C(=O)N(Cc2cn(CC3CCCCC3)nn2)CCS(=O)(=O)N1Cc1ccc(-c2ccc(F)nc2)cc1 (stereo not given)	20µM	u
COc1cccc2c1[C@H](C=Cc1ccccc1)[C@@H]([C@H](O)COC(C)=O)OC2	n[8.59 µM]	n[8.59 µM]
CCCCCCCc1cc2ccc(F)cc2c2c(C(=O)OC)c(C(=O)OC)c(C(=O)OC)n12	n[8.59 µM]	u
CO[C@@H]1[C@@H](O[C@@H]2O[C@H](C)[C@@H](O[C@H]3C[C@@](C)(O)[C@@H](O)[C@H](C)O3)[C@H](N(C)C)[C@H]2O)[C@@H](CC=O)C[C@@H](C)[C@@H](O[C@@H]2CC[C@H](N(C)C)[C@@H](C)O2)/C=C/C=C/C[C@@H](C)OC(=O)C[C@H]1O	n	u
O=C(O)c1cc(O)c2c(c1)C(=O)c1cccc(O)c1C2=O	n	13µM
CCCCCCCC/C=C\CCCCCCCC(=O)NC(C)C(=O)O (stereo not given)	n	n
OCCN1CCN(CC/C=C2/c3ccccc3Sc3ccc(Cl)cc32)CC1	n	u
C=CCOC(=O)C(C(C)=O)[C@@H](NC(=O)OC)c1ccc(F)cc1 (stereo not given in full)	n[8.59 µM]	n[8.59 µM]
CN1CCc2cc3c(cc2[C@@H]1O)OCO3	n	n
CNCCNS(=O)(=O)c1cccc2cnccc12	n	n
CNC(=O)[C@@H]1C[C@@H](NCc2cccc(Oc3ccccc3)c2)CN1C(C)C	n	10µM
NC(=O)[C@@H]1C[C@]2(NC(=O)NC2=O)c2cc(F)ccc2O1	n	n
COc1ccc(S(=O)(=O)N(CCO)c2ccccc2CN(C)C/C=C/c2ccc(Cl)cc2)cc1	u	8.9µM
CC(C)OC(=O)c1cn(Cc2c(F)cccc2F)c2sc(-c3ccc(NC(=O)C(C)C)cc3)c(CN(C)Cc3ccccc3)c2c1=O	15.8µM	2.51µM
O=C1C2=C(C(=O)c3ccccc31)[C@H]1O[C@](CCCCN3C(=O)c4ccccc4C3=O)(Cc3ccccc31)O2	n[8.59 µM]	n[8.59 µM]
O=S1(=O)CCSCCN1Cc1ccc(Br)cc1	n	n
Cc1[nH]ccc2c1[nH]c1cc(=O)ccc12	u	13µM
SMILES	Lassa entry	MARV entry inh
C=CCCCN1C=C(C(C)=O)C(c2ccccc2)NC1=O (stereo not given)	n[8.59 µM]	n[8.59 µM]
OCCO[C@@H]1[C@@H](O)[C@H](O)[C@@H](CO)O[C@@H]1O	n	n
C[C@@H](C(=O)OC1C[C@H]2CC[C@@H](C1)N2C)c1ccc(Br)cc1 (stereo not given in full)	n	u
COC(=O)Nc1nc2ccc(C(=O)c3cccs3)cc2[nH]1	u	1.1µM!
C=CCN1C[C@H](CO)Oc2cccc(F)c2S1(=O)=O	n	n
O=C(C1CCCCC1)N1C[C@@H](O)[C@@H](n2cc(C3CC3)nn2)C[C@@H]1c1ccccc1	u	n
C=C(C)[C@]12C[C@@H](C)[C@@]34OC(Cc5ccccc5)(O[C@@H]1[C@@H]3C=C(COC(=O)Cc1cc(OC)c(O)cc1I)C[C@]1(O)C(=O)C(C)=C[C@@H]41)O2	20µM	14.1µM
Oc1cc2c(cc1O)[C@H]1c3ccccc3CN[C@H]1CC2	u	25µM
CC(=O)OC1CC2C(C)(C)C=CC(=O)[C@@]2(C)C2CC[C@@]3(C)C(c4ccoc4)OC(=O)C4OC43[C@]12C (stereo not given in full)	n	n
CCOC(=O)CCN1C(=O)[C@@H]2[C@H]3[C@H](O)[C@H](O)CC(=NNC(=O)OCc4ccc(OC)cc4)[C@@H]3CC[C@H]2C1=O	u	n[8.59 µM]
CCC1=CC2CN3CCc4c([nH]c5ccccc45)[C@@](C(=O)OC)(C2)[C@@H]13	u	7.94µM
O=C(OC1CNC(C#Cc2cc3ncnc(Nc4ccc(OCc5cccc(F)c5)c(Cl)c4)c3s2)C1)N1CCOCC1 (stereo not given)	u	13µM
CCC1(C2CCN(Cc3cc4ccccc4o3)CC2)NC(=O)N(CC2COc3ccccc3O2)C1=O (stereo not given)	n	32µM
Cc1ncc2c(c1CNC(=O)c1ccccc1F)CCN(C(=O)c1ccc3c(c1)OCCO3)C2	u	n
Cc1ccccc1OCC(O)CNCCOc1ccc(C(N)=O)cc1 (stereo not given)	n	n
COc1ccc(C(C)=O)c(O)c1	n	n
CN1CCN(CCCN2c3ccccc3Sc3ccccc32)CC1	u	14.1µM
CC(CCN1CCCCc2nc(C)c(C)cc21)=NO[C@@H](C)c1cn([C@H](CO)Cc2ccccc2)nn1	n[8.59 µM]	n[8.59 µM]
CCCC[C@@H](C=O)NC(=O)[C@H](CC(C)C)NC(=O)[C@H](CC(C)C)NC(C)=O	10µM	0.089µM
CC1(S(=O)(=O)O)CC(=O)c2ccccc2C1=O (stereo not given)	25.1µM	14.1µM
CC(C)NCC(O)c1ccc(O)c(O)c1 (stereo not given)	n	n
COc1cccc(-c2cc(=O)c3cc(NC(=O)c4ccccc4)ccc3[nH]2)c1	u	7.1µM
O=C(c1cccs1)N1C[C@H](n2cc(C3CC3)nn2)[C@H](O)C[C@@H]1c1ccc(Cl)cc1	n	n
CC(C)CON=C1C[C@@H](O)[C@@H](O)[C@@H]2[C@H]3C(=O)N(Cc4ccc5c(c4)OCO5)C(=O)[C@@H]3CC[C@H]12	n[8.59 µM]	n[8.59 µM]
CC(=O)OC1CC(OC(C)=O)[C@]2(C)C(CC(OC(C)=O)[C@]3(C)C2CC[C@@]2(C)C(c4ccoc4)C(=O)C4O[C@]432)C1(C)C (stereo not given in full)	n	16µM
COc1ccc(CNc2nc(-c3ccoc3)nc3ccccc23)c(OC)c1	n	n
CC[C@@]12C=C(C=Cc3ccccc3)[C@](CC)(C1)[C@H](c1ccccc1)CC2=O	n[8.59 µM]	u
COc1cc(C(C)=O)ccc1OCCCN1CCC(c2noc3cc(F)ccc23)CC1	n	6.31µM
Cc1ccc(C=CC2=C[C@]3(C)C[C@]2(C)[C@H](c2ccc(C)cc2)CC3=O)cc1	n[8.59 µM]	n[8.59 µM]
COC1C[C@@H](O[C@@H]2C(C)C(=O)OC(C)C(C)[C@H](OC(C)=O)C(C)C(=O)[C@@]3(CO3)CC(C)C(OC3OC(C)CC(N(C)C)[C@H]3OC(C)=O)C2C)OC(C)[C@@H]1OC(C)=O (stereo not given in full)	n	n
